Test results as given in PubChem BioAssay (Tox21).
Results filed as inconclusive are left out. Entries that show only a call come without a potency. Values without a mark were called inactive. Activity calls are given as the source filed them. Unless noted, the call rests on the fitted dose curve; in most records, active means well fitted curve in the direction sought with a large enough effect in the repeat runs; inconclusive means weak or mixed curves; inactive means no such curve, though single readings can be large; an effect the other way counts as inactive or inconclusive.

Tests used:
[1] = qHTS assay to identify small molecule agonists of the vitamin D receptor (VDR) signaling pathway - cell viability counter screen (AID 743224); further: nearly all actives have a fitted effect of over 50% in size
Outline: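 VDR-bla cells, 4 h after plating, exposed to compounds for 16 h at 37C; viability then read in the same wells as CellTiter-Glo luminescence after 30 min at room temperature, following the bla FRET read.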

[2] = qHTS assay to identify small molecule antagonists of the vitamin D receptor (VDR) signaling pathway - cell viability counter screen (AID 743225); further: nearly all actives have a fitted effect of over 50% in size
Outline: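 In this counter screen, VDR-bla HEK 293T cells receive test compound plus 3 nM final calcitriol for 16 h at 37C. Room-temperature steps of 2 h with the beta-lactamase substrate, then 30 min with CellTiter-Glo, precede the luminescence read.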

[3] = qHTS assay to identify small molecule agonists of the NFkB signaling pathway - cell viability counter screen (AID 1159515; calls by dose curve; further: nearly all actives have a fitted effect of over 55% in size)
Outline: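 NFkB-bla ME-180 cells, 2,000/well, plated overnight at 37 C; compound added for 5 hr at 37 C. Viability read in the same wells as the bla reporter, by CellTiter-Glo luminescence after 30 min at room temperature.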

[4] = qHTS assay to identify small molecule agonists of the endoplasmic reticulum stress response signaling pathway (AID 1159516; active means well fitted activation curve with a large enough effect in the signal ratio in the repeat runs, not every such curve was filed as active; the % refers to the signal ratio)
Outline: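 CellSensor ESRE-bla HeLa cells, 1,500 per well, plated overnight, then exposed to compounds for 5 hr at 37 C. Beta-lactamase reporter read with LiveBLAzer B/G FRET substrate after 2 hr at room temperature, 405 nm excitation, 460 and 530 nm emission.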

[5] = qHTS assay to identify small molecule agonists of the endoplasmic reticulum stress response signaling pathway - cell viability counter screen (AID 1159517; calls by dose curve;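 further: HeLa cells carrying an ER stress response element beta-lactamase reporter; nearly all actives have a fitted effect of over 50% in size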)
Outline: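 Cells, HeLa ESRE-bla; density, 1,500/well; dosing, 5 hr at 37 C, 5% CO2; readout, CellTiter-Glo luminescence after 30 min RT.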

[6] = qHTS assay to identify small molecule antagonists of the retinoid-related orphan receptor gamma (ROR-gamma) signaling pathway - cell viability counter screen (AID 1159520); further: nearly all actives have a fitted effect of over 50% in size
Outline: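 Cytotoxicity was read from cellular ATP (CellTiter-Glo luminescence) after 16 hr at 37 C with 1 uM doxycycline induction. The inducer was added 2 hr after compound transfer to Tet-on ROR gamma CHO cells.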

[7] = qHTS assay to identify small molecule agonists of the AP-1 signaling pathway - cell viability counter screen (AID 1159525; calls by dose curve; further: nearly all actives have a fitted effect of over 55% in size)
Outline: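 Luminescent ATP readout (Cell Titer Glo, 30 min RT), normalised to DMSO and tetra n-octyl ammonium bromide controls. Cells were ME-180 AP-1-bla in 0.5% dialyzed FBS Opti-MEM, with a 5 h, 37 °C compound exposure.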

[8] = qHTS assay to identify small molecule agonists of the AP-1 signaling pathway (AID 1159526; calls by dose curve)
[9] = biological target: Retinoic acid receptor RXR-alpha (Homo sapiens) (UniProt P19793); experiment: qHTS assay to identify small molecule agonists of the RXR signaling pathway (AID 1159527; calls by dose curve; further: nearly all actives have a fitted effect of over 35% in size)
Outline: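 Fluorescence ratio readout (460 vs 530 nm) from GeneBLAzer RXR-alpha HEK 293T cells after 16 hr compound treatment; cells seeded 5 hr beforehand in low-serum, charcoal-stripped medium.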

[10] = qHTS assay to identify small molecule agonists of the RXR signaling pathway - cell viability counter screen (AID 1159529)
Outline: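 Viability read-out for the RXR-alpha agonist qHTS: luminescent CellTiter-Glo signal after 30 min at RT. HEK 293T bla reporter cells, 2% charcoal-stripped FBS, 16 hr compound incubation; tetraoctyl ammonium bromide as cytotoxic control.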

[11] = qHTS assay to identify small molecule antagonists of the retinoid acid receptor (RAR) signaling pathway - cell viability counter screen (AID 1159551); further: nearly all actives have a fitted effect of over 35% in size
Outline: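 C3RL4 RARE-luciferase cells, 1,000/well, incubated overnight, then dosed with compound plus 1 uM retinol (final). After 6 hr at 37 C, viability read by CellTiter-Glo ATP luminescence following 30 min at room temperature.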

[12] = qHTS assay to identify small molecule antagonists of the retinoic acid receptor (RAR) signaling pathway (AID 1159552; further: nearly all actives have a fitted effect of over 50% in size)
Outline: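 Using a RARE-driven luciferase construct in C3RL4 cells, retinol at 1 uM final provided the agonist stimulus while compounds were co-applied. After 6 hours at 37 C, luminescence was recorded to flag inhibitors of retinol signaling.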

[13] = qHTS assay to identify small molecule agonists of the retinoic acid receptor (RAR) signaling pathway (AID 1159553); details: C3RL4 RARE luciferase reporter, agonist, 6 h; activation: at 73.3 µM (top of the series)
Outline: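 C3RL4 RARE-luciferase cells were seeded at 1,000/well and grown overnight at 37 C, then exposed to compounds for 6 hr at 37 C, 5% CO2. Luciferase reagent was added and luminescence was read after 30 min at room temperature.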

[14] = qHTS assay to identify small molecule antagonists of the estrogen related receptor (ERR) signaling pathway from Tox21 library - cell viability counter screen (AID 1224834); further: nearly all actives have a fitted effect of over 30% in size
Outline: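 ERR reporter cells, 2,000 per well, rested 6 h, then exposed to compound in DMSO for 17.5 hours at 37 C. Viability read as fluorescence after 30 min with CellTiter-Fluor.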

[15] = biological target: Luciferin 4-monooxygenase (Photinus pyralis) (UniProt P08659); experiment: qHTS assay to identify small molecule inhibitors of firefly luciferase (AID 1224835); further: nearly all actives have a fitted effect of over 25% in size
Outline: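 Inhibition of purified Photinus luciferase is measured by luminescence. Substrate levels (D-luciferin, ATP) sit at their KM values. Each compound is tested in a concentration series.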

[16] = biological target: Nuclear receptor subfamily 1 group I member 3 (Homo sapiens) (UniProt Q14994); experiment: qHTS assay to identify small molecule antagonists of the constitutive androstane receptor (CAR) signaling pathway (AID 1224838); further: potency means the concentration at half of the fitted maximal effect; nearly all actives have a fitted effect of over 40% in size
Outline: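 HepG2 cells stably carrying hCAR and a CYP2B6-2.2kb luciferase reporter, seeded 4 hrs before compound (15 concentrations). Stimulated with 50 nM CITCO for 24 hr at 37 C. ONE-Glo luminescence read after 30 min at room temperature.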

[17] = biological target: Nuclear receptor ROR-gamma (Homo sapiens) (UniProt P51449); experiment: qHTS assay to identify small molecule antagonists of the retinoid-related orphan receptor gamma (ROR-gamma) signaling pathway (AID 1159521)
Outline: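 Screening format: cell-based luciferase reporter in CHO cells with doxycycline-inducible RORγ. Compound pre-exposure lasts 2 h, doxycycline is 1 uM final, induction runs 16 h at 37 C, and ONE-Glo luminescence is read.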

[18] = qHTS assay to identify small molecule agonists of the constitutive androstane receptor (CAR) signaling pathway - cell viability counter screen (AID 1224836); further: nearly all actives have a fitted effect of over 45% in size
Outline: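 Multiplexed viability check: HepG2-CYP2B6-hCAR cells, 15-point compound dosing, 0.75 uM PK11195 final, 23 h at 37 C, CellTiter-Fluor fluorescence.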

[19] = qHTS assay to identify small molecule antagonists of the constitutive androstane receptor (CAR) signaling pathway - cell viability counter screen (AID 1224837); further: nearly all actives have a fitted effect of over 45% in size
Outline: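 HepG2 cells stably carrying hCAR and CYP2B6-2.2kb reporter, stimulated with 50 nM CITCO and compounds at 15 concentrations for 23 h at 37 C. Viability measured by CellTiter-Fluor fluorescence.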

Chain of Retinoic acid receptor RXR-alpha (Homo sapiens) (P19793 whole entry, looked up): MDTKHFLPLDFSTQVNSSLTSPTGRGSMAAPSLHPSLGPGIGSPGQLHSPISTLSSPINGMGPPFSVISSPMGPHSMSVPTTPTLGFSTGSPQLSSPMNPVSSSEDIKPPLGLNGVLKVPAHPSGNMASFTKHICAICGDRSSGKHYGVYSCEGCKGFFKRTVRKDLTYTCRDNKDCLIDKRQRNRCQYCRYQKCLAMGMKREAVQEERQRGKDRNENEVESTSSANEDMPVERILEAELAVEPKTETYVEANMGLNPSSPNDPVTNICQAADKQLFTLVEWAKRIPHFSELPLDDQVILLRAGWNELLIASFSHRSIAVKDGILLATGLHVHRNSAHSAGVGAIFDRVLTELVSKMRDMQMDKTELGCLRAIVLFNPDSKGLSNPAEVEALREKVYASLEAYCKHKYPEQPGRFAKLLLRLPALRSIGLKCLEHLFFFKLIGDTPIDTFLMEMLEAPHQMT
Chain of Luciferin 4-monooxygenase (Photinus pyralis) (P08659 whole entry, looked up): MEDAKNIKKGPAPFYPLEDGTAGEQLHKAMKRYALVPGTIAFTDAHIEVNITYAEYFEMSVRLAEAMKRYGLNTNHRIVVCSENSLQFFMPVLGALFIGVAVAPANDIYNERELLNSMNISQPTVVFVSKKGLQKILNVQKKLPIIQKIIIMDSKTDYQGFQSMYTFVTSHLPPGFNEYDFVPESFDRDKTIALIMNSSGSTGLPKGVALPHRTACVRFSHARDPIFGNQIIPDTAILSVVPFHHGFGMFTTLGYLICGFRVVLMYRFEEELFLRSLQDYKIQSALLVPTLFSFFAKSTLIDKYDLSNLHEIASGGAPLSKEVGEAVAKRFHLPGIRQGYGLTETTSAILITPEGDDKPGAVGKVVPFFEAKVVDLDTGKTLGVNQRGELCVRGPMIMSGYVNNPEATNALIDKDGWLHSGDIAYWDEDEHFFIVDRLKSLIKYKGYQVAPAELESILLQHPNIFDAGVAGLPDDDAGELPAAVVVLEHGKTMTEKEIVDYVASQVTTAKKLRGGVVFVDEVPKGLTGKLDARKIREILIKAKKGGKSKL
Chain of Nuclear receptor subfamily 1 group I member 3 (Homo sapiens) (Q14994 whole entry, looked up): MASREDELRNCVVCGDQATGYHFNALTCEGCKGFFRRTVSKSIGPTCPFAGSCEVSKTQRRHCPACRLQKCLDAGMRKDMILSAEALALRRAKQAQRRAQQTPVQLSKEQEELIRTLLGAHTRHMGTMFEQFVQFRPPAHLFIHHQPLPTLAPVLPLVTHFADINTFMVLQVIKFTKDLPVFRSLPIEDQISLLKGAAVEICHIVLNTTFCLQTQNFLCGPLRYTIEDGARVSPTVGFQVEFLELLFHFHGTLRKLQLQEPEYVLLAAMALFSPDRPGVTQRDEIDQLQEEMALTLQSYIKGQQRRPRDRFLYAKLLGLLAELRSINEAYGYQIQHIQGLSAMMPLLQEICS

Structure (SMILES)	outcome [1]	outcome [2]	outcome [3]	outcome [4]	outcome [5]	outcome [6]	outcome [7]	outcome [8]	Potency [9]	outcome [10]	outcome [11]	Potency [12]	Potency [13]	Potency [14]	Potency [15]	Potency [16]	outcome [17]	outcome [18]	Potency [19]
Cc1ccc2c(c1)c1c3n2CCNC3CCC1 (centres undefined)	inactive	inactive	inactive	inactive	inactive	inactive	inactive	inactive	inactive	inactive	inactive	inactive	inactive	inactive	inactive	750 nM (active)			
C=C(C)[C@@H]1CC[C@@H](C)C[C@@H]1O		inactive	inactive	inactive	inactive	inactive	inactive	inactive	inactive		inactive			inactive	inactive		inactive	inactive	inactive
CCCCCCCCCCCCC	inactive	inactive	inactive	inactive	inactive	inactive	inactive	inactive	inactive		inactive	inactive	inactive	inactive	inactive		inactive	inactive	inactive
CCC1Nc2cc(Cl)c(S(N)(=O)=O)cc2S(=O)(=O)N1 (centres undefined)	inactive	inactive	inactive	inactive		inactive	inactive	inactive	inactive		inactive	inactive	inactive	inactive	inactive		inactive		inactive
NS(=O)(=O)c1cc2c(cc1Cl)NC(CC1CCCC1)NS2(=O)=O (centres undefined)		inactive	inactive	inactive		inactive	inactive	inactive	inactive		inactive	inactive	inactive	inactive	inactive		inactive	inactive	inactive
CN[C@@H]1[C@H](O)[C@H](NC)[C@H]2O[C@@]3(O)C(=O)C[C@@H](C)O[C@H]3O[C@@H]2[C@H]1O		inactive	inactive	inactive	inactive	inactive	inactive	inactive	inactive	inactive	inactive	inactive	inactive	inactive	inactive		inactive	inactive	inactive
